In PubChem BioAssay AID1159580 (chemical genetic matrix, 2015):
Where “and” joins values, the source holds several entries; their conditions need not be identical. Equal values may be shown once. The campaign covered roughly 5,500 compounds. About 2,000 (36%) were called active. Another 18% or so got no clear call; they are omitted. No stated cut-off is given here; in the data, active means normalized growth mostly below about 0.91 (no sharp cut-off); inconclusive means no clear call, values can overlap the other calls; inactive means mostly above about 0.92. The list shows a part of the results.

Assay: chemical genetic growth profiling, strain panel (AID 1159580);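 further: tested at 20 µM; growth read once vehicle control cultures reached saturation at 30 °C; 1 = growth at the plate median or of vehicle wells; lower values mean less growth of the strain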
Conditions: S. cerevisiae deletion strains, growth OD

Measured: normalized growth

C[C@]12CCC(=O)C=C1CCC1C2[C@@H](O)C[C@@]2(C)C1CC[C@]2(O)C(=O)COC(=O)CCC(=O)O (stereo not given in full)
inactive: locus YAL021C, strain ccr4, hits give low values 1.02 | locus YAL026C, strain drs2, hits give low values 1.01 | locus YAL030W, strain snc1, hits give low values 1.01 | locus YBL061C, strain skt5, hits give low values 1.02 | locus YBR009C, strain hhf1, hits give low values 1 | locus YBR021W, strain FUR4, hits give low values 1.01 | locus YBR023C, strain chs3, hits give low values 1.02 | locus YBR171W, strain sec66, hits give low values 1.02 | locus YBR229C, strain ROT2, hits give low values 1.01 | locus YBR231C, strain swc5, hits give low values 1.02 | locus YBR279W, strain paf1, hits give low values 1 | locus YCL011C, strain gbp2, hits give low values 1.01 | locus YCL016C, strain dcc1, hits give low values 0.993 | locus YCL029C, strain bik1, hits give low values 0.999 | locus YCL061C, strain MRC1, hits give low values 1.02 | locus YCL069W, strain vba3, hits give low values 1.01 | locus YCR088W, strain abp1, hits give low values 1.01 | locus YDL005C, strain med2, hits give low values 1.02 | locus YDL035C, strain GPR1, hits give low values 1.01 | locus YDL040C, strain nat1, hits give low values 1.01 | locus YDL074C, strain BRE1, hits give low values 1.01 | locus YDL101C, strain DUN1, hits give low values 1 | locus YDL185W, strain tfp1, hits give low values 1 | locus YDL192W, strain arf1, hits give low values 1.01 | locus YDR001C, strain nth1, hits give low values 1.02 | locus YDR069C, strain doa4, hits give low values 1.02 | locus YDR101C, strain arx1, hits give low values 1.01 | locus YDR137W, strain rgp1, hits give low values 1.02 | locus YDR150W, strain NUM1, hits give low values 1.01 | locus YDR159W, strain sac3, hits give low values 1.03 | locus YDR162C, strain NBP2, hits give low values 1.01 | locus YDR195W, strain ref2 0.997 | locus YDR297W, strain sur2, hits give low values 1.02 | locus YDR318W, strain mcm21, hits give low values 0.995 | locus YDR334W, strain swr1, hits give low values 1.01 | locus YDR335W, strain msn5, hits give low values 1.01 | locus YDR388W, hits give low values 1 | locus YDR392W, strain spt3, hits give low values 0.969 | locus YDR502C, strain sam2, hits give low values 0.999 | locus YEL003W, strain gim4, hits give low values 1.03 | locus YEL037C, strain rad23, hits give low values 1.01 | locus YEL061C, strain CIN8 (second series), hits give low values 1.03 | locus YEL061C, strain CIN8, hits give low values 1.01 | locus YER015W, strain faa2, hits give low values 0.998 | locus YER016W, strain bim1, hits give low values 1.01 | locus YER110C, hits give low values 1.01 | locus YER111C, strain swi4, hits give low values 1.02 | locus YER155C, strain BEM2 (second series), hits give low values 1.03 | locus YER155C, strain BEM2, hits give low values 0.997 | locus YER167W, strain BCK2, hits give low values 1.01 | locus YFR010W, strain ubp6, hits give low values 1.02 | locus YGL078C, strain dbp3, hits give low values 0.996 | locus YGL086W, strain mad1, hits give low values 0.999 | locus YGL167C, strain pmr1, hits give low values 1.03 | locus YGL173C, strain kem1, hits give low values 1.02 | locus YGL227W, strain vid30, hits give low values 1.01 | locus YGL240W, strain doc1, hits give low values 1.02 | locus YGL248W, strain PDE1, hits give low values 1 | locus YGL253W, strain hxk2, hits give low values 0.99 | locus YGR078C, strain PAC10, hits give low values 1.01 | locus YGR135W, strain pre9, hits give low values 0.989 | locus YGR252W, strain gcn5, hits give low values 0.943 | locus YHR013C, strain ard1, hits give low values 1.02 | locus YHR027C, strain rpn1, hits give low values 1.02 | locus YHR030C, strain SLT2, hits give low values 1.01 and 0.974 | locus YHR079C, strain IRE1 (second series), hits give low values 1 | locus YHR079C, strain IRE1, hits give low values 0.976 | locus YHR094C, strain hxt1, hits give low values 0.993 | locus YHR129C, strain ARP1, hits give low values 1 | locus YHR142W, strain chs7, hits give low values 1.01 | locus YHR200W, strain rpn10, hits give low values 1.01 | locus YIL066C, strain RNR3, hits give low values 1.01 | locus YIL073C, strain SPO22, hits give low values 1.02 | locus YIL125W, strain kgd1, hits give low values 1 | locus YIR030C, strain dcg1, hits give low values 1 | locus YJL092W, strain hpr5, hits give low values 1.02 | locus YJL095W, strain BCK1 (second series), hits give low values 1.02 | locus YJL095W, strain BCK1, hits give low values 1.01 and 0.976 | locus YJL115W, strain asf1, hits give low values 1.02 | locus YJL129C, strain trk1, hits give low values 1.03 | locus YJL134W, strain LCB3, hits give low values 1.01 | locus YJL154C, strain vps35, hits give low values 1.02 | locus YJL164C, strain tpk1, hits give low values 1.02 | locus YJL166W, strain qcr8, hits give low values 1 | locus YJL168C, strain set2, hits give low values 0.996 | locus YJL187C, strain SWE1 (second series), hits give low values 1.01 | locus YJR043C, strain POL32, hits give low values 1.02 | locus YJR066W, strain TOR1, hits give low values 0.931 | locus YJR075W, strain HOC1, hits give low values 1.02 | locus YKL009W, strain mrt4, hits give low values 1.02 | locus YKL068W, hits give low values 0.998 | locus YKL085W, strain MDH1 (second series), hits give low values 0.999 | locus YKL085W, strain MDH1, hits give low values 0.999 | locus YKL160W, strain elf1, hits give low values 1.01 | locus YKR001C, strain vps1, hits give low values 1.01 | locus YKR026C, strain gcn3, hits give low values 1.02 | locus YKR091W, strain srl3, hits give low values 1 | locus YLL001W, strain dnm1, hits give low values 1.01 | locus YLL026W, hits give low values 1.01 | locus YLL041C, strain sdh2, hits give low values 1.03 | locus YLR027C, strain aat2, hits give low values 1.01 | locus YLR039C, strain RIC1, hits give low values 1.02 | locus YLR058C, strain SHM2, hits give low values 0.989 | locus YLR102C, strain apc9, hits give low values 1 | locus YLR113W, strain HOG1, hits give low values 0.977 | locus YLR221C, strain rsa3, hits give low values 1.02 | locus YLR258W, strain gsy2, hits give low values 1.01 | locus YLR262C, strain YPT6 (second series), hits give low values 1.02 | locus YLR262C, strain YPT6, hits give low values 1.06 | locus YLR268W, strain sec22, hits give low values 0.992 | locus YLR320W, strain mms22, hits give low values 0.979 | locus YLR330W, strain CHS5, hits give low values 1.01 | locus YLR342W, strain FKS1 (second series), hits give low values 0.998 | locus YLR342W, strain FKS1, hits give low values 1.01 | locus YLR357W, strain rsc2, hits give low values 0.995 | locus YLR370C, strain arc18, hits give low values 1.01 | locus YLR371W, strain rom2, hits give low values 0.996 | locus YLR384C, strain iki3, hits give low values 1.02 | locus YLR418C, strain cdc73, hits give low values 0.988 | locus YML016C, strain PPZ1, hits give low values 1 | locus YML032C, strain rad52, hits give low values 0.994 | locus YML120C, strain ndi1, hits give low values 1.02 | locus YML124C, strain tub3, hits give low values 0.994 | locus YMR058W, strain fet3, hits give low values 1.02 | locus YMR078C, strain ctf18, hits give low values 1 | locus YMR125W, strain sto1, hits give low values 1.01 | locus YMR129W, hits give low values 1.02 | locus YMR205C, strain PFK2, hits give low values 1.03 | locus YMR223W, strain ubp8, hits give low values 0.992 | locus YMR231W, strain pep5, hits give low values 1.01 | locus YMR307W, strain GAS1, hits give low values 1.04 | locus YNL067W, strain RPL9B, hits give low values 1.01 | locus YNL071W, strain lat1, hits give low values 1.01 | locus YNL183C, strain NPR1, hits give low values 0.951 | locus YNL209W, strain ssb2, hits give low values 1.01 | locus YNL233W, strain BNI4, hits give low values 1 | locus YNL248C, strain rpa49, hits give low values 1.04 | locus YNL250W, strain rad50, hits give low values 1 | locus YNL271C, strain bni1, hits give low values 1.01 | locus YNL298W, strain CLA4, hits give low values 1.01 | locus YNL307C, strain MCK1, hits give low values 1.01 | locus YNL322C, strain KRE1 (second series), hits give low values 1.02 | locus YNL322C, strain KRE1, hits give low values 1.01 | locus YNR049C, strain mso1, hits give low values 1.02 | locus YNR052C, strain pop2, hits give low values 1 | locus YOL006C, strain TOP1, hits give low values 1.01 | locus YOL012C, strain htz1 0.91 | locus YOL147C, strain pex11, hits give low values 1 | locus YOR001W, strain rrp6, hits give low values 1.02 | locus YOR061W, strain CKA2, hits give low values 1.01 | locus YOR069W, strain VPS5, hits give low values 1.01 | locus YOR070C, strain gyp1, hits give low values 1 | locus YOR080W, strain dia2, hits give low values 1.01 | locus YOR083W, strain WHI5, hits give low values 0.983 | locus YOR106W, strain vam3, hits give low values 1.04 | locus YOR136W, strain idh2, hits give low values 1.01 | locus YOR144C, strain elg1, hits give low values 1 | locus YOR184W, strain ser1, hits give low values 1.01 | locus YOR231W, strain MKK1, hits give low values 0.997 | locus YOR265W, strain rbl2, hits give low values 1.01 | locus YOR270C, strain vph1, hits give low values 0.99 | locus YOR290C, strain snf2, hits give low values 0.988 | locus YOR316C, strain cot1, hits give low values 1.01 | locus YPL051W, strain arl3, hits give low values 1 | locus YPL055C, strain LGE1, hits give low values 1.01 | locus YPL078C, strain atp4, hits give low values 1 | locus YPL106C, strain sse1, hits give low values 1 | locus YPL240C, strain hsp82, hits give low values 1 | locus YPL241C, strain CIN2, hits give low values 1.01 | locus YPL256C, strain CLN2, hits give low values 0.98 | locus YPR119W, strain clb2, hits give low values 1.01 | locus YPR141C, strain kar3, hits give low values 1.01 | locus YPR163C, strain tif3, hits give low values 1.01 | locus YPR167C, strain met16, hits give low values 1.01 | strain wtn01, hits give low values 0.996
